In ChEMBL document CHEMBL3433997, “St. Jude Leishmania screening dataset” (2016):

Tests used:
Type in all cases: functional
[1] = target: Solute carrier family 2, facilitated glucose transporter member 1 (Homo sapiens) (UniProt P11166); assay: ST_JUDE_LEISH: Cytotoxicity at 2uM final concentration against transgenic Leishmania Mexicana promastigotes LmGLUT1 that are glucose transport deficient and complemented with the human glucose transporter GLUT1. Activity is measured by DNA content using SYBR green in vitro
Sequence of Solute carrier family 2, facilitated glucose transporter member 1 (Homo sapiens) (P11166 whole entry): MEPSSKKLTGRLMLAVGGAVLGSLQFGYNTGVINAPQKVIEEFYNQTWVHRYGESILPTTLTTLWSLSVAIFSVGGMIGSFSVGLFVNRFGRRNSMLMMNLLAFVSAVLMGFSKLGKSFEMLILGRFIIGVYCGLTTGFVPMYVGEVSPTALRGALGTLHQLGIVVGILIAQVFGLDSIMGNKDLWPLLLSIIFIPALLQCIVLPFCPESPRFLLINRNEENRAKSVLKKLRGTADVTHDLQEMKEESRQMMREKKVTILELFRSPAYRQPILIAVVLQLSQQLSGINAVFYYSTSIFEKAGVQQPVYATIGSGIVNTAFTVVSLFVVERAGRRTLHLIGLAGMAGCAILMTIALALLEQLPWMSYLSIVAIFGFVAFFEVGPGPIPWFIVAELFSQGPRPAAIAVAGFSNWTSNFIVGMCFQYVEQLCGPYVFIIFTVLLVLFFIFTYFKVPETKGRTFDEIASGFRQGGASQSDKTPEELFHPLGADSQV

[2] = target: Hexose transporter 1 (Plasmodium falciparum) (UniProt O97467); assay: ST_JUDE_LEISH: Cytotoxicity at 2uM final concentration against transgenic Leishmania Mexicana promastigotes LmPfHT that are glucose transport deficient and complemented with the Plasmodium falciparum hexose transporter. Activity is measured by DNA content using SYBR green in vitro
[3] = target: Glucose transporter (Leishmania mexicana) (UniProt O61059); assay: ST_JUDE_LEISH: Cytotoxicity at 2uM final concentration against transgenic Leishmania Mexicana promastigotes LmGT2 that are glucose transport deficient and complemented with the L. Mexicana glucose transporter 2. Activity is measured by DNA content using SYBR green in vitro

Row | Structure (SMILES) | inhibition [1] | inhibition [2] | inhibition [3]
1 | COc1ccc(-c2cc(C(=O)N[C@@H](CC3CCCCC3)C(=O)NCCN3CCCC3)ccc2O)cc1 | 0.33% | 1.9% | 1.32%
2 | Cc1cccc2nc(-c3ccc(-c4cccc(CNCc5cccc(N)c5)c4)s3)[nH]c12 | 2.48% | 1.7% | 2.35%
3 | COc1cc(Nc2nccc(N3CCC(NC(=O)c4cc5ccccc5s4)C3)n2)cc(OC)c1OC (stereo unspecified) | 0.5% | 0.56% | -0.45%
4 | O=C(Nc1cccc(OC2CCN(Cc3ccc(F)cc3)CC2)c1)c1ccc(C(F)(F)F)cc1 | 0.28% | 0.67% | 0.79%
5 | COc1ccc(N2CCN(CCCOc3ccc(NC(=O)c4cc(Cl)cc(Cl)c4)cc3)CC2)c(OC)c1 | 6.5% | 5.97% | 6.22%
6 | COc1ccc(NS(=O)(=O)c2ccc(Oc3nc(C)nc4sc5c(c34)CCCC5)cc2)cc1 | 3.13% | 3.7% | 2.29%
7 | CCC(C)NS(=O)(=O)c1ccc2nc(Nc3cccc(SC)c3)n(C(C)C(C)C)c2c1 (stereo unspecified) | 3.91% | 4.3% | 3.8%
8 | O=C(NCCc1ccc(Cl)c(Cl)c1)[C@@H]1CCCN1C(=O)c1ccc(O)c(-c2cccc(C(F)(F)F)c2)c1 | 1.34% | -0.04% | -2.44%
9 | Fc1ccc(C(OCC2CCCN(Cc3cccc4cccnc34)C2)c2ccc(F)cc2)cc1 (stereo unspecified) | 2.49% | 0.62% | -2.6%
10 | Cc1nc(NCc2ccccc2)cc(Nc2cc(NCc3ccccc3)nc(C)n2)n1 | 4.26% | 3.76% | 1.98%
11 | CN1CCN(S(=O)(=O)c2cccc(Nc3nccc(N(C)c4ccc5c(c4)nc(NC(=O)c4cccs4)n5C)n3)c2)CC1 | -0.55% | 0.27% | 1.49%
12 | Cc1cc(N(C)CCCN(C)C)nc(Nc2ccc(Cl)cc2)n1 | -1.04% | 1.73% | -0.32%
13 | OC(Cn1ccnc1)(c1ccc(Cl)cc1Cl)C1CCCCC1 (stereo unspecified) | 7.78% | 1.5% | -0.69%
14 | O=C(/C=C/c1ccccc1Cl)Nc1ccc(Br)c(OCCN2CCC(O)(c3ccccc3)CC2)c1 | 2.66% | 0.95% | -0.34%
15 | NCCC(=O)Nc1ccc(-c2cnc3[nH]cc(-c4ccc(C(=O)O)cc4)c3c2)cn1 | 1.05% | 1.74% | 0.13%
16 | Cc1cccc2nc(-c3cccc(-c4ccc(NC(=O)C5CCCO5)cc4)c3)[nH]c12 (stereo unspecified) | 6.93% | 3.31% | 2.04%

Row | Structure (SMILES) | inhibition [1] | inhibition [2] | inhibition [3]
17 | COc1cc(CNC[C@@H](O)[C@H](Cc2ccccc2)NC(=O)c2cc(OC(C)C)cc(N3CCCS3(=O)=O)c2)cc(OC)c1 | 4.85% | 4.74% | 2.1%
18 | Cc1cc(N(C)C2CCN(CC3CCCCC3)C2)nc(Nc2ccc(Br)cc2)n1 (stereo unspecified) | 2.84% | 4.85% | 2.06%
19 | c1ccc2c(NCCCCCCCCNc3ccnc4ccccc34)ccnc2c1 | -0.47% | 0.85% | 1.12%
20 | Cc1ccc2[nH]c(C3CCCNC3)c(-c3ccncc3)c2c1 (stereo unspecified) | 9.43% | 9.43% | 8.51%
21 | COc1ccc(Cl)cc1-c1nc(C(=O)NCCN2CCCCC2)c(C(C)C)s1 | -3.64% | -0.2% | 3.06%
22 | Cc1ccc(S(=O)(=O)NC2CCN(c3ccnc4cc(Cl)ccc34)C2)cc1 (stereo unspecified) | 3.79% | 3.39% | 4.19%
23 | Cc1nc(-c2ccc(-c3ccc(C(=O)Nc4ccc(I)c(OCCN5CCCC5)c4)cc3)c(C)c2)no1 | 3.85% | 3.48% | 1.38%
24 | Cc1c(C)n(C2CCCC2)c2ncnc(OC3CCN(CC(=O)NC4CC4)CC3)c12 | 9.5% | 6.34% | 7.75%
25 | Cc1cccc2nc(-c3cccc(-c4ccc(CN5CCCC5CN)cc4)c3)[nH]c12 (stereo unspecified) | 1.85% | 0.15% | 0.68%
26 | O=C(Nc1cccc(C(F)(F)F)c1)c1cccc(S(=O)(=O)NCC2CCN(CC3CCCCC3)CC2)c1 | 0.21% | -0.63% | -0.78%
27 | O=C(C=Cc1ccc(Cl)c(Cl)c1)NCCCCCN1CCC(CCCNC(=O)c2sc3ccccc3c2Cl)CC1 | 2.7% | 0.72% | 1.61%
28 | Cc1cc2c(/C=C/C(=O)NC3CCC(CCN4CCc5ccc(C#N)cc5CC4)CC3)cccc2[nH]1 (stereo unspecified) | 4% | 4.14% | 3.25%
29 | COc1ccc([N+](=O)[O-])cc1N(Cc1ccccc1-c1ccccc1)S(=O)(=O)c1ccc(C(F)(F)F)cc1[N+](=O)[O-] | 8.36% | 5.46% | -1.25%
30 | Clc1ncccc1-c1nc(NCCC(c2ccccc2)c2ccccc2)no1 | 4.29% | 2.24% | 2.64%
31 | O=[N+]([O-])c1cccc(CNCC2CCC(CNCc3cccc([N+](=O)[O-])c3)CC2)c1 (stereo unspecified) | 2.25% | -2.59% | 1.26%
32 | CCCCN(CCCC)CCNC(=O)c1cc(OC(F)(F)F)ccc1O | 1% | 0.8% | 0.03%
